The nature of test [1]: Nuclear factor erythroid 2-related factor 2/antioxidant responsive element (Nrf2/ARE) small molecule agonists: qHTS cell viability counter screen in human keratinocytes (AID 1919968; active = well fitted curve in the direction sought with a large enough effect in the repeat runs; an effect the other way counts as inactive or inconclusive; note: nearly all actives have a fitted effect of over 55% in size). Summed up: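 Cells of the KeratinoSens line were plated at 1,500 per well and left for 5 h before compound transfer from DMSO stocks. After a 23 h incubation (37 C, 5% CO2), CellTiter-Fluor was added. Signal was taken as fluorescence intensity 1 h later.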
A general note: Quantitative high-throughput screening tests each substance at several concentrations.

Test [2] in a line: Nuclear factor erythroid 2-related factor 2/antioxidant responsive element (Nrf2/ARE) small molecule agonists: luciferase reporter gene qHTS assay in human keratinocytes (AID 1919969). Note: nearly all actives have a fitted effect of over 35% in size. Note: potency is the fitted concentration of half-maximal effect. Background: In a reporter assay the amount or activity of a reporter protein is the signal.
Test [3] concerns the target Gonadotropin-releasing hormone receptor (Homo sapiens) (UniProt P30968). Briefly: Human gonadotropin-releasing hormone receptor (GnRHR) small molecule agonists, calcium flux assay in GnRHR-HEK293 cells (AID 1920063). Note: nearly all actives have a fitted effect of over 35% in size. Summed up: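 Compounds dissolved in DMSO are pin-transferred onto dye-loaded GnRHR-HEK293 cells, which were seeded 18 h before at 37 C/5% CO2. Calcium signal is read as fluorescence intensity at 1 s intervals for 3 min.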
For orientation: Calcium assays in cells follow changes in intracellular calcium, usually with a dye or a luminescent sensor.

Test [4] concerns the target KiSS-1 receptor (Homo sapiens) (UniProt Q969F8). Briefly: Human kisspeptin (KISS1R) small molecule agonists, calcium flux assay in KISS1R-HEK293 cells (AID 1920064; active = well fitted curve in the direction sought with a large enough effect in the repeat runs; an effect the other way counts as inactive or inconclusive). In outline: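 Cell line: HEK293, stable human KISS1R. Dye loading 1 h at 37 C after 18 h culture. Read: kinetic fluorescence, 480/540 nm, 3 min at 1 s intervals.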
The nature of test [5]: G protein-coupled receptor (GPCR) small molecule agonists, calcium flux assay: HEK293 wild type cell line counter screen (AID 1920065). In outline: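 Tox21 10K compounds, 15 concentrations each in triplicate, pin-transferred in DMSO onto dye-loaded cells; kinetic read at 480/540 nm for 3 min, 1 s intervals.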
The nature of test [6]: p53 small molecule agonists, cell-based qHTS assay with rat liver microsomes (AID 1963578). Summed up:
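p53RE-bla cells, 4,000/well, pre-incubated 5 h, then given compounds plus rat liver microsomes (0.5 mg/mL final) and NADPH (0.5 mg/mL final). Incubation 16 h at 37 C; beta-lactamase reporter read by LiveBLAzer fluorescence after 2 h at room temperature.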

Test [7] can be described thus: p53 small molecule agonists, cell-based qHTS assay with human liver microsomes: qHTS cell viability counter screen (AID 1963579). Note: nearly all actives have a fitted effect of over 45% in size. Summed up:
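p53RE-bla cells, 4,000/well, dosed 5 hours after plating, with human liver microsomes (0.5 mg/mL final) plus NADPH (0.5 mg/mL final), 16 hours at 37 C. Viability read as CellTiter-Glo luminescence after 30 min at room temperature.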

Test [8] in a line: p53 small molecule agonists, cell-based qHTS assay with rat liver microsomes: qHTS cell viability counter screen (AID 1963580). Note: nearly all actives have a fitted effect of over 45% in size. Summed up: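 After the beta-lactamase ratio was read, CellTiter-Glo was added to the same wells and luminescence measured at 30 min; cells had been treated 16 h at 37 C with compounds, rat liver microsomes and NADPH (0.5 mg/mL final each).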
Test [9] in a line: p53 small molecule agonists, cell-based qHTS assay: qHTS cell viability counter screen (AID 1963581). Note: nearly all actives have a fitted effect of over 45% in size. Summed up: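 ATP content measured by luminescence in HCT-116 p53RE-bla cells treated 16 h at 37 C, same wells as the reporter screen.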
Test [10] in a line: p53 small molecule agonists, cell-based qHTS assay (AID 1963582; active = well fitted activation curve with a large enough effect in the signal ratio in the repeat runs, not every such curve was filed as active; the % refers to the signal ratio). In outline: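 16 h compound exposure (37 C) of p53 response element–bla cells, preceded by 5 h recovery at 37 C/5% CO2; read-out via LiveBLAzer B/G FRET substrate, 2 h RT, fluorescence intensity.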
Test [11] addresses 5-hydroxytryptamine receptor 2A (Homo sapiens) (UniProt P28223). Briefly: 5-hydroxytryptamine receptor 2A (HTR2A) small molecule antagonists, cell-based qHTS assay (AID 1963586). Note: nearly all actives have a fitted effect of over 45% in size. Note: potency is the fitted concentration of half-maximal effect. Summed up: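 CHO cells stably expressing human HTR2A were plated for 18 h at 37 C, then loaded with calcium dye for 1 h. Compounds were preincubated 5 min at room temperature before DOI (4 nM solution) was added. Kinetic fluorescence was read for 3 min.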

For test [12] the target is unchanged. As to the kind of experiment: 5-hydroxytryptamine receptor 2A (HTR2A) small molecule agonists, cell-based qHTS assay (AID 1963587). Note: nearly all actives have a fitted effect of over 30% in size. Note: potency is the fitted concentration of half-maximal effect. Summed up:
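CHO cells stably expressing human HTR2A, plated 18 h, loaded with calcium dye 1 h at 37 C. Agonist mode: compounds added and intracellular calcium fluorescence recorded kinetically for 2 min at 1 sec intervals.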

For test [13], the target named is Muscarinic acetylcholine receptor M1 (Homo sapiens) (UniProt P11229). As to the kind of experiment: Cholinergic receptor muscarinic 1 (CHRM1) small molecule antagonists, cell-based qHTS assay (AID 1963588). Note: nearly all actives have a fitted effect of over 40% in size. Note: potency is the fitted concentration of half-maximal effect. Summed up: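 Compounds were tested at 15 concentrations in three independent runs. Dye-loaded CHRM1-CHO cells were exposed 5 min at room temperature before stimulation by acetylcholine added at 50nM. Intracellular calcium was read kinetically on FDSS for 3 min.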
Muscarinic acetylcholine receptor M1 (Homo sapiens), sequence (P11229 whole entry, looked up): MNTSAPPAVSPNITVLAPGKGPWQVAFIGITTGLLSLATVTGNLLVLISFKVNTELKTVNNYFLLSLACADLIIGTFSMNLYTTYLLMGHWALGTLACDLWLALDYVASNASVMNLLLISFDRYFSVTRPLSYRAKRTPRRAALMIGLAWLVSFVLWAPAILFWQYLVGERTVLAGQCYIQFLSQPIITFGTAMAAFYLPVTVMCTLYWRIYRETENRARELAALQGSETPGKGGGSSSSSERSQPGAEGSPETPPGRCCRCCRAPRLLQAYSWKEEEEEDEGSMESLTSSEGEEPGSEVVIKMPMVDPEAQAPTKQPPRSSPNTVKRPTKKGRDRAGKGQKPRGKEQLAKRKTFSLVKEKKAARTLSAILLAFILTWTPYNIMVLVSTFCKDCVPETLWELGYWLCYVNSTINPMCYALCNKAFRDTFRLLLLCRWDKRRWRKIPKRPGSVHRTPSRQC

Test [14] shares this target. Briefly: Cholinergic receptor muscarinic 1 (CHRM1) small molecule agonists, cell-based qHTS assay (AID 1963589). Note: nearly all actives have a fitted effect of over 35% in size. Summed up:
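Homogeneous fluorescence calcium flux, agonist mode. Human M1-expressing CHO cells; compound dosed at 15 concentrations, three independent runs; signal sampled every 1 sec.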

The target in test [15] is Beta-2 adrenergic receptor (Homo sapiens) (UniProt P07550). As to the kind of experiment: Adrenergic beta2 receptor (ADRB2) small molecule agonists, cell-based qHTS assay (AID 1963593).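 Note: CHO cells stably overexpressing human ADRB2.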 In outline: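 CHO cells stably over-expressing ADRB2 were plated overnight at 37C, then dosed with compounds plus a stimulation mix containing 100uM IBMX and 25uM Ro-20-1724 for 0.5hr at room temperature. cAMP was measured by HTRF competition, 1hr.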
Beta-2 adrenergic receptor (Homo sapiens), sequence (P07550 whole entry, looked up): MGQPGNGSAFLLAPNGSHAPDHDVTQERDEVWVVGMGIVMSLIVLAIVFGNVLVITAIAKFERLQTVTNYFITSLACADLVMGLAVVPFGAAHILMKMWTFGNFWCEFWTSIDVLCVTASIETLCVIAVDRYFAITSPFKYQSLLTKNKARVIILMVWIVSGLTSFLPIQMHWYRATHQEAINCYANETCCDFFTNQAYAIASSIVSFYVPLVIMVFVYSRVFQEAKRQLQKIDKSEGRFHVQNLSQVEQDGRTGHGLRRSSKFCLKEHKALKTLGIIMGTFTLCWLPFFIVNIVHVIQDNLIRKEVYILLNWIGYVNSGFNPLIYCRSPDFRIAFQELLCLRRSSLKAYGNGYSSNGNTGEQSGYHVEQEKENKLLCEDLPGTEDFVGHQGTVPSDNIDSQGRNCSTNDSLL

Test [16] has as its target D(2) dopamine receptor (Homo sapiens) (UniProt P14416). As to the kind of experiment: Dopamine D2 receptor (DRD2) small molecule agonists, cell-based qHTS assay (AID 1963594). Note: nearly all actives have a fitted effect of over 35% in size. Summed up: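 HEK293 cells stably expressing human DRD2, pre-treated with PDE inhibitor Ro20-1724 (0.1 mM final) and compound 10 min at room temperature, then stimulated with NKH477 (200nM […]) for 30 min. cAMP read by HTRF (665/620 nm).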

For test [17] the target is unchanged. As to the kind of experiment: Dopamine D2 receptor (DRD2) small molecule antagonists, cell-based qHTS assay (AID 1963595; active = well fitted inhibition curve with a large enough effect in the signal ratio in the repeat runs, with a control signal flat; the % refers to the signal ratio). In outline:
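Stable D2 receptor HEK293 line, 24 h after seeding. Compound preincubated 10 min, then quinpirole (12 nM) with forskolin analogue NKH477 (200 nM), 30 min, room temperature. Detection by time-resolved FRET of cAMP.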

Test [18] is described as follows: cAMP Responsive Elements (CRE) small molecule agonists, cell-based qHTS assay (AID 1963590). Summed up:
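HEK 293T cells stably bearing CRE-bla were plated at 2,000 cells per well and rested 18 h. Compounds, positive controls or DMSO were added for 3 h at 37 C. LiveBLAzer B/G substrate was then loaded for 2 h at room temperature.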

The nature of test [19]: cAMP Responsive Elements (CRE) small molecule antagonists, cell-based qHTS assay (AID 1963591; active = well fitted inhibition curve with a large enough effect in the signal ratio in the repeat runs, not every such curve was filed as active; the % refers to the signal ratio). Summed up: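 First, CRE-bla HEK293T cells settled 18 h at 37 C. Next, compound and 0.25 uM final NKH477 were applied for 3 h. Last, LiveBLAzer B/G substrate was loaded for 2 h at room temperature.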
Test [20] concerns the target Beta-2 adrenergic receptor (Homo sapiens) (UniProt P07550). Briefly: Adrenergic beta2 receptor (ADRB2) small molecule antagonists, cell-based qHTS assay (AID 1963592). Note: series mostly up to about 92 µM; nearly all actives have a fitted effect of over 50% in size. Summed up:
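Assay format: CHO-ADRB2 cells, 18-20hr seeding at 37C/5% CO2, then compound plus 1nM isoproterenol agonist mix for 0.5hr RT. Homogeneous time-resolved fluorescence cAMP detection after 1hr, expressed as 665/615 nm ratio.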

Molecules are shown by their SMILES. Results filed as inconclusive are left out. Activity calls are given as the source filed them. Unless noted, calls come from the whole dose curve.

D(2) dopamine receptor (Homo sapiens), sequence (P14416 whole entry, looked up): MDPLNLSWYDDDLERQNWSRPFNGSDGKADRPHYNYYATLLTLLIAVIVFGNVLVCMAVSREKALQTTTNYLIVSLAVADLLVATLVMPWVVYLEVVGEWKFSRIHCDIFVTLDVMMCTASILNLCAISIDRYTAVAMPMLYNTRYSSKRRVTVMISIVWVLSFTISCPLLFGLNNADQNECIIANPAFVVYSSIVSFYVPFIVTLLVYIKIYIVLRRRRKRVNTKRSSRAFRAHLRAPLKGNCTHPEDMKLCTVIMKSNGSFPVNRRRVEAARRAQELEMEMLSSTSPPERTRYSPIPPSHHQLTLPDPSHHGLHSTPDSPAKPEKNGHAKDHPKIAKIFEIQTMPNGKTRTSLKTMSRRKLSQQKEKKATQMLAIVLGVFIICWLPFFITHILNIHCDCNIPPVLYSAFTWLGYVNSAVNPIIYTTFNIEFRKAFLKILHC
5-hydroxytryptamine receptor 2A (Homo sapiens), sequence (P28223 whole entry, looked up): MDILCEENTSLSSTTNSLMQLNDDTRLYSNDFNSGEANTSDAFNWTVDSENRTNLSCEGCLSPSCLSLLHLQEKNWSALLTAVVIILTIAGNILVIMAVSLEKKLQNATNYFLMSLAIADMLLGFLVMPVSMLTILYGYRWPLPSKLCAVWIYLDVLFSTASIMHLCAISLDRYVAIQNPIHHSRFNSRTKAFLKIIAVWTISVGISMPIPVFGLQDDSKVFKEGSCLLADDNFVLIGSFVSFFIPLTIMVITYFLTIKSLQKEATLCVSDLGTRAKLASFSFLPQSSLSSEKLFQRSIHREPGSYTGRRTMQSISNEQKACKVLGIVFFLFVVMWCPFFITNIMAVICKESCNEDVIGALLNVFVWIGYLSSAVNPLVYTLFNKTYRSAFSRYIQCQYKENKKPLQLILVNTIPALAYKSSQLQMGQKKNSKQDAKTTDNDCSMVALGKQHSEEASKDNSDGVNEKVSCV
Gonadotropin-releasing hormone receptor (Homo sapiens), sequence (P30968 whole entry, looked up): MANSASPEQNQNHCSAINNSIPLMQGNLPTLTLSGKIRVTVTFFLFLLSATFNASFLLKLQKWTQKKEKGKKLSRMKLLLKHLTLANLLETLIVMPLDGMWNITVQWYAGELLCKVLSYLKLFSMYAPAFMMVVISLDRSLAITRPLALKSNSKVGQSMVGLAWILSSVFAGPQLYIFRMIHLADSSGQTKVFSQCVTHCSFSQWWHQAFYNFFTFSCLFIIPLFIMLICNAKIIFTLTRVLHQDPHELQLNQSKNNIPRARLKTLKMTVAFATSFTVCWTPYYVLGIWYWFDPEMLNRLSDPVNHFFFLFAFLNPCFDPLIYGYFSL
KiSS-1 receptor (Homo sapiens), sequence (Q969F8 whole entry, looked up): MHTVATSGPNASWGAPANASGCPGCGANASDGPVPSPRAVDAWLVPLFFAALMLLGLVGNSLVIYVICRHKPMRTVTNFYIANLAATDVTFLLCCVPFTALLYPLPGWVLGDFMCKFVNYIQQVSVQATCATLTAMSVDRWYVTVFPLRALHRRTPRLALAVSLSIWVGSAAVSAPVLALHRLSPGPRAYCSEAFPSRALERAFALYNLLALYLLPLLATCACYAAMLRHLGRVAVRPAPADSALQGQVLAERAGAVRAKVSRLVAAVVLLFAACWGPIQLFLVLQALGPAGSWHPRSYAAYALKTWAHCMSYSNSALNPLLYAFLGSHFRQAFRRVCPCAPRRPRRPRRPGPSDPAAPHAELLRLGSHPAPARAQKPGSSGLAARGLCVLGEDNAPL

`CCC1COC(Cn2cncn2)(c2ccc(Cl)cc2Cl)O1` (stereo not drawn): the Potency entry in [1], in test [2], in test [3], in [4], in test [5] and in test [6] was “inactive” throughout. The Potency entry in [7], in test [8], in test [9], in test [10], in [11] and in [12] was “inactive” each time. Moreover, the Potency result in test [13], in test [14], in [15], in [16] and in test [17] was “inactive” throughout.
Regarding `CC(Cc1ccc2c(c1)OCO2)NO` (stereo not drawn), the Potency result in test [1], in test [2], in [3], in test [4], in test [5] and in test [6] was “inactive” each time. Also, the Potency entry in test [7], in test [8], in test [9], in [10], in [13] and in [14] was “inactive” in each case. Further, the Potency entry in test [18], in [19], in [20], in [15], in [16] and in [17] was “inactive” each time. Moreover, the Potency in test [11] is 0.91 µM (active); in test [12] it was 1.33 µM (active).
Take `C=C(Cl)Cl`: the Potency result in test [1], in test [2], in [3], in test [4], in test [5] and in [7] was “inactive” each time. Also, the Potency entry in test [9], in test [10], in test [18], in test [19], in test [20] and in test [16] was “inactive” in each case. Besides, in [17], the Potency result is “inactive”.
Turning to `C=CCC1=C(C)[C@@H](OC(=O)[C@@H]2[C@@H](C=C(C)C)C2(C)C)CC1=O`, the Potency entry in test [1], in [3], in test [4], in test [5], in [6] and in [7] was “inactive” each time. The Potency entry in [8], in [9], in test [11], in test [12], in [14] and in [16] was “inactive” throughout. Besides, the Potency in [2] was 61.1 µM (active); in [13], 16.8 µM (active).
Consider `O=C1OC(c2ccc(O)c(S(=O)(=O)O)c2)(c2ccc(O)c(S(=O)(=O)O)c2)c2c(Br)c(Br)c(Br)c(Br)c21`, for which the Potency result in test [1], in test [3], in test [4], in [5], in test [6] and in test [7] was “inactive” in each case. The Potency entry in test [8], in test [10], in test [11], in test [12], in [13] and in test [14] was “inactive” throughout. The Potency result in test [18], in test [19], in test [20], in test [16] and in test [17] was “inactive” in each case. In addition, the Potency in [2] is 8.41 µM (active).
As to `COc1ccc([N+](=O)[O-])cc1O`, the Potency result in test [1], in test [2], in [3], in [4], in test [5] and in [6] was “inactive” in each case. Moreover, the Potency result in test [7], in test [8], in [9], in test [10], in [11] and in test [12] was “inactive” in each case. The Potency result in [13], in test [14], in [18], in test [20], in test [15] and in test [16] was “inactive” throughout. In addition, in test [17], the Potency entry was “inactive”.
For `C=CC(=C)C`, the Potency entry in [1], in [2], in test [3], in test [4], in [5] and in test [6] was “inactive” in each case. The Potency result in test [7], in test [8], in test [9], in test [10], in [11] and in test [12] was “inactive” each time. For the same compound, the Potency result in test [13], in [14], in test [18], in test [19], in test [20] and in test [16] was “inactive” in each case. The Potency entry in [17] was “inactive”.
As for `C=CCOC(=O)C(C)(C)OC(=O)c1cc(-n2c(=O)cc(C(F)(F)F)n(C)c2=O)ccc1Cl`, the Potency entry in test [1], in test [2], in test [3], in [4], in test [5] and in [6] was “inactive” each time. In addition, the Potency entry in [7], in [8], in test [9], in test [10], in [11] and in [12] was “inactive” in each case. Moreover, the Potency entry in [13], in test [18], in test [20], in [15], in [16] and in [17] was “inactive” throughout.

The record behind these values is PubChem BioAssay (Tox21).
